Out of some 280,000 compounds screened, about 1,100 (0.39%) were called active. About 7% were inconclusive and are not listed. Many of the other results were omitted from the sample, so actives are more common in it than they were. A number with no mark means an inactive call. The call rests on the fitted dose curve; in most records, active means well fitted inhibition curve with a large enough effect; inconclusive means small, poorly fitted or top-dose-only effect, or effect the other way; inactive means flat fitted curve, though single readings scatter.
target: Microtubule-associated protein tau (Homo sapiens) (UniProt P10636); assay: qHTS for Inhibitors of Tau Fibril Formation, Fluorescence Polarization; settings: K18 P301L tau heparin fibrillization, Alexa594 FP, 6 h; series mostly up to 57.7 µM; activity, negative = inhibition: at the top concentration; further: nearly all actives have a fitted effect of over 55% in size
Summary of the method: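 FP of Alexa 594-tau after heparin (20 uM) induction. Substrate: human K18 P301L, 15 uM unlabeled, 0.24 uM labeled. Buffer 100 mM sodium acetate pH 7. 6 hr, 37 C.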
On the % scale 0 is the no-effect control and ±100 the full control effect; potency means the concentration at half of the fitted maximal effect.

Microtubule-associated protein tau (Homo sapiens), sequence (P10636 561-689 P618L limits assumed): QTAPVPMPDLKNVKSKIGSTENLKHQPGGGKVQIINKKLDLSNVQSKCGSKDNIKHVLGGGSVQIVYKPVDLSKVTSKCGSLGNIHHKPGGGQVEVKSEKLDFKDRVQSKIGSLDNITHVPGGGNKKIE

Row | Compound | activity, negative = inhibition [%] | Potency
1 | CC1CN(C(=O)N2CCC(C(=O)NCc3ccco3)CC2)c2cc(Cl)ccc2O1 (stereo not drawn) | -17 | –
2 | COc1ccc(-c2nc(SCC(=O)N3CCCCC3C)n[nH]2)cc1 (stereo not drawn) | 0.155 | –
3 | Cc1cc(C)c(NC(=O)CCc2c(C)nc3c(c(C)nn3C(C)(C)C)c2C)c(C)c1 | 2.3 | –
4 | Cc1ccc(N(CC(=O)NCC(C)c2ccccc2)S(=O)(=O)N(C)C)cc1 (stereo not drawn) | -10.6 | –
5 | CCN(CC)S(=O)(=O)c1ccc2c(c1)N(CC(=O)NCC(C)c1ccccc1)C(=O)CO2 (stereo not drawn) | -5.51 | –
6 | CC(=O)c1cccc(S(=O)(=O)N2CCC(n3nnc4cc(F)ccc43)CC2)c1 | -5.37 | –
7 | Cc1cccc2nc(-c3ccc(Cl)s3)c(Nc3ccc4c(c3)OCCO4)n12 | 15.1 | –
8 | COc1cccc(Nc2nc3ccccc3c3nncn23)c1 | -14.4 | –
9 | O=C(CNS(=O)(=O)c1cccs1)N1CCN(c2ccccc2Cl)CC1 | -6.87 | –
10 | CCc1ccc(-c2cc(C(=O)NCc3ccco3)c3ccccc3n2)s1 | – | 28.2 µM (active)
11 | COc1ccc(N2CCN(c3nc(-c4ccccc4F)nc4ccccc34)CC2)cc1 | 8.29 | –
12 | COc1cccc(-c2nc(Nc3ccncc3)c3ccccc3n2)c1 | – | 14.1 µM (active)
13 | CCOc1ccc(CNC(=O)c2cc(-c3ccc(Cl)s3)nc3ccccc23)cc1 | -1.48 | –
14 | CN(C)c1cccc(C(=O)Nc2nc3ccc(S(=O)(=O)NC(C)(C)C)cc3s2)c1 | -6.9 | –
15 | COC(=O)c1c(NC(=O)C(C)Oc2ccc(Cl)c(C)c2)sc(C)c1C (stereo not drawn) | -9.25 | –
16 | COc1ccc(Nc2nc(Cl)nc(NCc3ccco3)n2)cc1 | -4.68 | –
17 | Cc1ccc(-c2nnc(SCC(=O)NCc3ccccc3)nc2-c2ccc(C)cc2)cc1 | -2.83 | –
18 | Cc1ccc(Cl)cc1N1CCN(C(=O)C2CCC(CNS(=O)(=O)c3cccs3)CC2)CC1 (stereo not drawn) | -0.505 | –
19 | CCOC(=O)N1CCc2c(sc(NCc3cccc(F)c3)c2C(=O)Nc2ccccc2OCC)C1 | -0.601 | –
20 | Clc1ccc(CSc2nncn3c2cc2occc23)cc1 | -6.93 | –
21 | CC(=O)Oc1c2c(c3c(c1CC=C(C)C)O[C@@]14C(=CC5CC1C(C)(C)OC4(C/C=C(\C)C(=O)O)C5=O)C3=O)OC(C)(CCC=C(C)C)C=C2 (stereo partly drawn) | – | 35.5 µM (active)
22 | Cc1cccc(N2CCN(C(=O)c3cnc(N4CCCC4)nc3C)CC2)c1C | 3.19 | –
23 | CN(c1ccccc1)c1nc(N)c([N+](=O)[O-])c(NCc2ccco2)n1 | -3.58 | –
24 | CC(C)(C)OC(=O)N1CCC(c2c(C(=O)Nc3ccc4c(c3)OCO4)cnn2-c2ccccc2)CC1 | 8.34 | –
25 | CC(C)c1ccc(NS(=O)(=O)c2ccc3[nH]cc(C(=O)NC4CCCC4)c(=O)c3c2)cc1 | – | 11.2 µM (active)
26 | CCN(CC(=O)NCCc1ccccc1)S(=O)(=O)c1ccc(C)cc1 | 0.415 | –
27 | COc1ccc(-c2cn3c(C)c(C(=O)Nc4cc(C)cc(C)c4)sc3n2)cc1 | 1.72 | –
28 | Cc1ccc(NC(=O)Nc2cc(-c3ccccc3)nn2C)cc1Cl | – | 14.1 µM (active)
